Screens: PubChem, several laboratories
Sampled rows, rich in hits. Any-hit rate of the full collection: about 3.4%.
GalR3 antag: antagonists of human GalR3 | O60755 | HEK293 GalR3-CNG cAMP membrane potential fluorescence; galR3 body fused to GalR1 C-terminus | inhibition, % at 3 µM | 360,000 compounds, 0.44% hits | AID 651719;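 active = inhibition above the screen-wide average plus 3 SD, cut at about 13% in these data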;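 also: forskolin and galanin both at EC90 stimulate the cells; cAMP rise reported by CNG channel membrane potential dye signal; 0% = forskolin plus galanin with DMSO and 100% = forskolin alone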
GAA850 FXN act: frataxin GAA850 promoter activation; HEK293 lucGAA850 FXN promoter luciferase reporter, 24 h; percent of 10 µM SAHA response; 360,000 compounds, 0.56% hits; activation, % at 6 µM;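 active = activation above the average of all compounds screened plus 3 SD, cutoff fixed separately per campaign, cut at about 7.5% in these data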;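 also: 0% = DMSO wells and 100% = 10 µM SAHA wells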
Gli-Sufu block: antagonists of Gli-Sufu signaling | Sufu-KO-LIGHT fibroblasts, Gli luciferase reporter luminescence | inhibition, % at 5 µM | 340,000 compounds, 0.74% hits | AID 588413;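 active = inhibition above about 55%, limit read from the data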;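 also: 0% = DMSO-treated cells and 100% = wells with medium but no cells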
COUP-TFII inh: NR2F2 (human) inhibition, primary screen. HEK293T NGFI-A luciferase reporter, luminescence. inhibition, % at 8.6 µM. 370,000 compounds, 0.7% hits;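 active = inhibition above a per-plate cutoff, mean inhibition of test wells between control levels plus 3 SD, cut at about 38% in these data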;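 also: cells cotransfected with COUP-TFII expression vector driving the NGFI-A reporter; 0% = median of COUP-TF2 test wells and 100% = reporter-only cells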
Target sequence (P24468 whole entry, looked up): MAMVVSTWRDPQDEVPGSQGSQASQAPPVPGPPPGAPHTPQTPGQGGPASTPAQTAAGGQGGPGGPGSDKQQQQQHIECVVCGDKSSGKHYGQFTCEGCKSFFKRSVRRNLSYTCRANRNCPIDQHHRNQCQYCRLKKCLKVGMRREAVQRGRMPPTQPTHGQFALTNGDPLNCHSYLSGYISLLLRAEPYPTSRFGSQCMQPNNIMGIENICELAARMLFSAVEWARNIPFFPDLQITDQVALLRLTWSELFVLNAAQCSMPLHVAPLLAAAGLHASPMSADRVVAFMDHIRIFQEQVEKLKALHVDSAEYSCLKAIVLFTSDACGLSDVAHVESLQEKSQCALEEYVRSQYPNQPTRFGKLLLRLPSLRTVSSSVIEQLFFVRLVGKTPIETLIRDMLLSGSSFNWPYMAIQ
H9c2 protect: protects H9c2 cardiomyocytes from peroxide injury; H2O2 injury protection, ATPLite, 2 h; protection from H2O2 cell death, % at 20 µM; 360,000 compounds, 0.63% hits;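 active = compounds giving at least 50% protection of heart cells from peroxide-induced death in the single-dose screen, raw or plate-pattern-corrected value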;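 also: 0% = DMSO wells with peroxide and 100% = DMSO wells without peroxide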
SMARCA2 act: activators of SMARCA2 function; 370,000 compounds, 1% hits; activation, % at 9.1 µM; MG213 cells, MMTV-luciferase reporter, dexamethasone, overnight; AID 652017; in the data active = activation above about 7.8%;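 also: 0% = vehicle wells and 100% = reference activator wells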
GalR3 antag conf: GalR3 (human) antagonism, confirmation; shares compounds with GalR3 antag; HEK293 GalR3 CNG cAMP biosensor, membrane potential fluorescence; galR3 fused to GalR1 carboxy tail; challenged with forskolin and galanin at EC90; inhibition, % at 3 µM; 1,600 compounds, 59% hits; AID 652245;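 active = inhibition above the primary screen's cutoff, the mean inhibition of all screened compounds plus 3 SD, cut at about 13% in these data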;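 also: 0% = forskolin plus galanin and 100% = forskolin alone with DMSO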
HEK-CNG parental: acts as nonspecific agonist in parental HEK-CNG cells; shares compounds with GalR3 antag; 1,600 compounds, 10% hits; activation, % at 3 µM; HEK293-CNG parental cells, cAMP membrane potential fluorescence; normalised: DMSO wells 0%, forskolin wells 100%; AID 652268; in the data active = activation above about 1.3%
The depositor's hits bear a star; · = no result given.

SMILES | GalR3 antag | GAA850 FXN act | Gli-Sufu block | COUP-TFII inh | H9c2 protect | SMARCA2 act | GalR3 antag conf | HEK-CNG parental
CC(C)=CC(=O)OCc1cc([N+](=O)[O-])cc2c1OCOC2 | 2.3 | 3.0 | -14.7 | -17.1 | 4.6 | 4.3 | · | ·
CCOC(=O)C(=O)Nc1ccccc1C(=O)NCc1ccccc1 | -8.7 | 1.8 | -11.6 | -26.8 | 0.8 | 4.8 | · | ·
O=C(CCC1CCCN(c2ncccn2)C1)NCc1ccc(F)c(F)c1 (centres undefined) | 38.4* | 0.1 | -3.8 | -1.9 | 4.2 | 2.5 | 8.2 | 0.2
O=[N+]([O-])c1ccc(NC(=S)N/C(=N/CS(=O)(=O)c2ccccc2)c2ccccc2)cc1 | 12.9* | 0.4 | -3.6 | -10.5 | -11.1 | -0.1 | 6.9 | 0.6
CC(=O)/C=C/n1c(=S)oc2ccccc21 | 14.6* | · | 45.0 | 2.8 | · | -10.6 | 2.3 | 1.6*
COC(=O)CCCn1cc(CN2CC(N3CCN(Cc4cccc(C)c4)CC3)CS2(=O)=O)nn1 (centres undefined) | -5.2 | · | · | -4.8 | · | -1.8 | · | ·
O=C(NCc1ccc(F)cc1)C1CCN(c2cnccn2)CC1 | -5.2 | 2.8 | -4.9 | 5.9 | -2.7 | 5.2 | · | ·
O=C(Nc1ccccc1)c1cc(C2CCCN(C(=O)c3ccccc3)C2)on1 (centres undefined) | -7.2 | -0.5 | · | -12.4 | -2.9 | -0.6 | · | ·
C=CCn1c(O)c2ccc(C(=O)N=NC(=O)COc3ccc(OC)cc3)cc2c1O | 2.8 | 0.4 | -8.4 | -3.5 | -0.8 | 6.6 | · | ·
OCCC1CN(Cc2ccccc2OC2CCCC2)CCN1Cc1ccsc1 (centres undefined) | -8.1 | -5.1 | 26.4 | -12.2 | 4.2 | -3.2 | · | ·
N=C1/C(=C\c2ccc(-c3cc(Cl)cc(Cl)c3)o2)C(=O)N=C2SC=C(c3ccccc3)N12 | 12.9* | -2.2 | 9.9 | -37.3 | -1.3 | -2.1 | 4.5 | -0.4
COc1ccc(OCc2cc(C(=O)N3CCSCC3)no2)c(Cl)c1 | -0.1 | 2.6 | 37.2 | -31.0 | -6.9 | 3.4 | · | ·
Cc1nc(SCc2nc3ccccc3[nH]2)c2oc3ccc(Br)cc3c2n1 | 13.5* | 3.6 | 8.2 | 1.1 | 2.1 | -1.8 | 28.2* | 0.8
O=C(Cc1cccs1)NNC(=O)c1ccc(F)cc1 | -2.7 | 1.2 | -3.1 | -1.2 | 0.8 | -0.7 | · | ·
CCCn1nc(C(=O)NNC(=O)CCCOc2ccc(C)cc2)c2ccccc2c1=O | 85.5* | 0.5 | 1.2 | 10.4 | 9.6 | 0.0 | 90.3* | 1.0
CN1C(=O)C(CC(=O)Nc2ccc(F)cc2)N(Cc2cccs2)C1=S (centres undefined) | 15.5* | -0.7 | 2.2 | -12.1 | -4.3 | 0.2 | 3.9 | -0.6
CCc1nnc(N2C(=N)SCC2=O)s1 | -0.2 | 2.2 | 28.9 | -5.7 | 8.6 | -0.9 | · | ·
CCOc1ccc(-n2c(SCc3ccc([N+](=O)[O-])cc3)nnc2-c2ccccc2)cc1 | 69.6* | 2.2 | 16.5 | -1.6 | -8.0 | -2.8 | 72.0* | 1.3*
C/C(=C\CNc1ncnc2nc[nH]c12)CO | -1.5 | 0.1 | -9.0 | -5.2 | 2.5 | -0.2 | · | ·
O=C(CNC(=O)N1CC(=O)Nc2ccccc21)Nc1cccc(F)c1 | -9.8 | -2.2 | -19.3 | -7.7 | 2.7 | -3.9 | · | ·
Cc1cccc(C)c1NC(=O)COC(=O)c1c2c(nc3ccccc13)/C(=C\c1ccc3c(c1)OCO3)CCC2 | · | -4.1 | 1.2 | 19.0 | 14.8 | 1.2 | -3.3 | 0.2
CCOC(=O)C1=NOC2C3CC(C12)C1C(=O)N(CCc2ccc(OC)c(OC)c2)C(=O)C31 (centres undefined) | 2.7 | 0.6 | -3.0 | -9.1 | 0.2 | -4.1 | · | ·
COc1ccc(/C=N/NC(=O)C(=O)N2CCCCCC2)cc1[N+](=O)[O-] | 16.5* | 1.9 | -3.9 | -9.4 | -4.1 | -0.8 | 21.7* | 0.1
Cn1c(=O)[nH]c2c(Cl)nccc21 | 16.3* | -1.1 | -6.2 | 8.2 | 3.9 | -2.5 | 7.3 | 0.1
